Results on six sequences are retold here after the supplement of paper PMC6555819.

What all share (assay): PBM binding z-score (relative to random genomic background probes); higher = stronger binding; sequences stand for … in GC…GCGATTGACAGCGTAGAATGAAGG
For experiment [1], the system named is FXR:RXRa (NR concentration 270 nM, RXRa partner concentration 90 nM). In short, it runs like this: (§1)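 Random background probes are the reference for binding z-scores. These scores derive from regression-normalized fluorescence on custom Agilent 4×180K protein-binding microarrays incubated 1 h with ligand-free nuclear receptor dimers. Binding was detected with antibodies against each partner (one per run).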

The test system of experiment [2] is LXRa:RXRa (NR concentration 270 nM, RXRa partner concentration 90 nM). In short, it runs like this:
as §1

In experiment [3] the test system is LXRa homodimer (NR concentration 270 nM). An outline of the steps: as §1
The test system of experiment [4] is LXRb:RXRa (NR concentration 270 nM, RXRa partner concentration 90 nM). An outline of the steps:
as §1

Experiment [5] concerns LXRb homodimer (NR concentration 270 nM). In short, it runs like this: as §1
Experiment [6] deals with PPARa:RXRa (NR concentration 270 nM, RXRa partner concentration 90 nM). An outline of the steps: as §1
Experiment [7] concerns PPARg:RXRa (NR concentration 180 nM, RXRa partner concentration 90 nM). In short, it runs like this: as §1
Experiment [8] relates to PPARg:RXRa 270nM:90nM, anti-RXR (NR concentration 270 nM, RXRa partner concentration 90 nM). In short, it runs like this: as §1
Experiment [9] relates to PPARg:RXRa 30nM:10nM, anti-RXR (NR concentration 30 nM, RXRa partner concentration 10 nM). An outline of the steps: as §1
In experiment [10] the test system is PPARg:RXRa 90nM:30nM, anti-RXR (NR concentration 90 nM, RXRa partner concentration 30 nM). In short, it runs like this: as §1
For experiment [11], the system named is PPARg:RXRa DBDmut IVT, anti-RXR (DBD mutation: RXRa K156A/R161A, NR concentration 270 nM, RXRa partner concentration 90 nM). An outline of the steps: as §1
Experiment [12] relates to PPARg:RXRa IVT, anti-PPARg (NR concentration 270 nM, RXRa partner concentration 90 nM). In short, it runs like this: as §1
The test system of experiment [13] is PPARg DBDmut:RXRa IVT, anti-PPARg (DBD mutation: PPARg1 K132A/R137A, NR concentration 270 nM, RXRa partner concentration 90 nM). In short, it runs like this:
as §1

In experiment [14] the test system is PPARg DBDmut IVT, anti-PPARg (DBD mutation: PPARg1 K132A/R137A, NR concentration 270 nM). In short, it runs like this:
as §1

The test system of experiment [15] is PPARg homodimer (NR concentration 180 nM). An outline of the steps: as §1
The test system of experiment [16] is PXR:RXRa (NR concentration 270 nM, RXRa partner concentration 90 nM). An outline of the steps: as §1
Experiment [17] concerns PXR homodimer (NR concentration 270 nM). In short, it runs like this:
as §1

The test system of experiment [18] is RARa:RXR (NR concentration 270 nM, RXRa partner concentration 90 nM). In short, it runs like this: as §1
For experiment [19], the system named is RARa homodimer (NR concentration 270 nM). An outline of the steps: as §1
Experiment [20] relates to RARb:RXRa (NR concentration 270 nM, RXRa partner concentration 90 nM). An outline of the steps: as §1

Consider GCTAGCAGGCCATTTGGATCACTCAATGACGGGC, for which the PBM binding z-score in experiment [1] is -0.129; in experiment [2], -0.387; in experiment [3] it was -0.841; in experiment [4], -0.881; in experiment [5] it was -0.721; in experiment [6] it was -0.45. The PBM binding z-score in experiment [7] was 0.511; in experiment [8] it was -0.386; in [9] it was -0.566; in experiment [10], -0.739; in [11] it was 0.765; in experiment [12], 0.13. For the same sequence, the PBM binding z-score in [13] was -0.26; in experiment [14], -0.878; in [15] it was -0.828; in experiment [16] it was -0.802; in [17] it was -0.249; in experiment [18] it was -0.562. Also, the PBM binding z-score in experiment [19] is -0.338; in [20], 0.151.
For ATCACTAGGTAAAGTTCAGTGAAAGATCGATAGA, the PBM binding z-score in experiment [1] stood at 0.984; in [2] it was 1.7; in [3] it was 1.43; in [4] it was 1.17; in experiment [5], 0.688; in experiment [6], 2.22. For the same sequence, the PBM binding z-score in experiment [7] turned out to be 2.59; in experiment [8], 3.38; in experiment [9], 1.45; in experiment [10] it was 2.7; in [11], 3.89; in [12], 3.29. The PBM binding z-score in experiment [13] came to 1.1; in experiment [14], 0.944; in experiment [15], 1.33; in experiment [16], 1.91; in experiment [17], 1.73; in experiment [18], 1.48. The PBM binding z-score in experiment [19] came to 1.19; in [20], 2.7.
Regarding TAGCCTAGGTCATTGGGCCAGTAAAGTACGCATC, the PBM binding z-score in [1] stood at 4.37; in experiment [2], 3.38; in experiment [3], 0.448; in [4], 2.29; in experiment [5] it was 0.0341; in [6] it was 4. For the same sequence, the PBM binding z-score amounted to 3.28 in [7]; 3.76 in [8]; 1.14 in [9]; 2.4 in [10]; 2.98 in [11]; 3.93 in experiment [12]. In addition, the PBM binding z-score in experiment [13] is -0.798; in experiment [14] it was -0.582; in experiment [15] it was 0.663; in [16], 1.55; in [17], -0.454; in experiment [18], 2.08. Also, the results for the PBM binding z-score in [19] and in experiment [20] were 0.18 and 3.63, respectively.
For the sequence TCATATTGGTAATACAGGTGAAAGTCGGCATCTA, the PBM binding z-score in experiment [1] stood at 1.28; in experiment [2], 1.16; in experiment [3], 0.763; in experiment [4], 1.2; in experiment [5], 0.359; in [6], 1.79. In addition, the PBM binding z-score was 1.09 in experiment [7]; 2.7 in [8]; 3.88 in experiment [9]; 3.11 in [10]; 2.7 in experiment [11]; 1.89 in experiment [12]. For the same sequence, the PBM binding z-score in [13] turned out to be 0.751; in experiment [14], 1.85; in experiment [15] it was 1.69; in [16], 0.947; in experiment [17] it was 0.763; in experiment [18], 1.09. Also, the PBM binding z-score in experiment [19] is 1.43; in [20] it was 0.496.
On to ATATGTAGGTTACATCCGGATCATTCAGGCTATG, for which the PBM binding z-score stood at 0.642 in [1]; 3.17 in [2]; 0.493 in experiment [3]; 1.65 in experiment [4]; 0.498 in experiment [5]; 3.35 in experiment [6]. For the same sequence, the PBM binding z-score amounted to 5.19 in [7]; 4.14 in [8]; 1.64 in experiment [9]; 3.4 in experiment [10]; 7.7 in experiment [11]; 7.49 in experiment [12]. Also, the PBM binding z-score was 3.14 in [13]; 2.67 in experiment [14]; 1 in [15]; 0.73 in [16]; 0.559 in [17]; 1.04 in [18]. The PBM binding z-score worked out at 0.899 in experiment [19] and 1.05 in experiment [20].
For the sequence GATATTAGTTGAAAGGGCAACCGAATGATTCTCG, the PBM binding z-score in experiment [1] amounted to 0.693; in [2], 1.12; in experiment [3] it was 0.566; in [4], 1.26; in experiment [5], 0.285; in experiment [6] it was 2.63. In addition, the PBM binding z-score came out at 2.9 in experiment [7]; 4.65 in experiment [8]; 2.47 in [9]; 4.54 in [10]; 0.557 in [11]; 1.16 in experiment [12]. Further, the PBM binding z-score in [13] came to 0.952; in [14], 0.799; in experiment [15], 2.21; in experiment [16] it was 0.994; in [17], 0.916; in experiment [18], 1.81. For the same sequence, the PBM binding z-score was found to be 2.21 in experiment [19] and 2.27 in experiment [20].
